In ChEMBL document CHEMBL1961873, “Compounds: GSK PKIS; Assays: Nanosyn kinase panel” (2012):

Columns and labels:
[1] = biological target: RAC-alpha serine/threonine-protein kinase (Homo sapiens) (UniProt P31749); conditions: at 0.1 µM
[2] = biological target: RAC-alpha serine/threonine-protein kinase (Homo sapiens) (UniProt P31749); conditions: at 1 µM
[3] = biological target: RAC-beta serine/threonine-protein kinase (Homo sapiens) (UniProt P31751); conditions: at 0.1 µM
[4] = biological target: RAC-beta serine/threonine-protein kinase (Homo sapiens) (UniProt P31751); conditions: at 1 µM
[5] = biological target: RAC-gamma serine/threonine-protein kinase (Homo sapiens) (UniProt Q9Y243); conditions: at 0.1 µM
[6] = biological target: RAC-gamma serine/threonine-protein kinase (Homo sapiens) (UniProt Q9Y243); conditions: at 1 µM
[7] = biological target: G protein-coupled receptor kinase 6 (Homo sapiens) (UniProt P43250); conditions: at 0.1 µM
[8] = biological target: G protein-coupled receptor kinase 6 (Homo sapiens) (UniProt P43250); conditions: at 1 µM
[9] = biological target: T1, Rhodopsin kinase GRK7 (Homo sapiens) (UniProt Q8WTQ7); conditions: at 0.1 µM
T1 sequence (whole entry): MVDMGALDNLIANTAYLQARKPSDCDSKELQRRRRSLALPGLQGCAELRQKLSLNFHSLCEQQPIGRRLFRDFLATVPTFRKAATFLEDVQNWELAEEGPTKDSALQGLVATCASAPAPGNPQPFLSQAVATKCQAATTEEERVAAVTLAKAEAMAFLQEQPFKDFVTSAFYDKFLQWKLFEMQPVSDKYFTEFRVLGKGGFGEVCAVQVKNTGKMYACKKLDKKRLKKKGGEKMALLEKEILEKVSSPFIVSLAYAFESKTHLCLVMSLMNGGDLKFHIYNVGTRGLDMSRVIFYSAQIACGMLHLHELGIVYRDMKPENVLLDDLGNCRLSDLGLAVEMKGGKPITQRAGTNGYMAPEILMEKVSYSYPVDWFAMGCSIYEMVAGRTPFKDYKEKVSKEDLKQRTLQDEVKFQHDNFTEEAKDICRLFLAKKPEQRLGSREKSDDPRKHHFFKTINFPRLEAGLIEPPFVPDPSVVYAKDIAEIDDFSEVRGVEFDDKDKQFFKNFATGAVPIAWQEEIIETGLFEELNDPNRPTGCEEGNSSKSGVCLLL

[10] = biological target: T1, Rhodopsin kinase GRK7 (Homo sapiens); conditions: at 1 µM
[11] = biological target: Serine/threonine-protein kinase MRCK alpha (Homo sapiens) (UniProt Q5VT25); conditions: at 0.1 µM
[12] = biological target: Serine/threonine-protein kinase MRCK alpha (Homo sapiens) (UniProt Q5VT25); conditions: at 1 µM
[13] = biological target: Serine/threonine-protein kinase MRCK beta (Homo sapiens) (UniProt Q9Y5S2); conditions: at 0.1 µM
[14] = biological target: Serine/threonine-protein kinase MRCK beta (Homo sapiens) (UniProt Q9Y5S2); conditions: at 1 µM
[15] = biological target: Ribosomal protein S6 kinase alpha-5 (Homo sapiens) (UniProt O75582); conditions: at 0.1 µM
[16] = biological target: Ribosomal protein S6 kinase alpha-5 (Homo sapiens) (UniProt O75582); conditions: at 1 µM
[17] = biological target: Ribosomal protein S6 kinase alpha-4 (Homo sapiens) (UniProt O75676); conditions: at 0.1 µM
[18] = biological target: Ribosomal protein S6 kinase alpha-4 (Homo sapiens) (UniProt O75676); conditions: at 1 µM
[19] = biological target: Ribosomal protein S6 kinase beta-1 (Homo sapiens) (UniProt P23443); conditions: at 0.1 µM
[20] = biological target: Ribosomal protein S6 kinase beta-1 (Homo sapiens) (UniProt P23443); conditions: at 1 µM

Sequence of Serine/threonine-protein kinase MRCK beta (Homo sapiens) (Q9Y5S2 whole entry): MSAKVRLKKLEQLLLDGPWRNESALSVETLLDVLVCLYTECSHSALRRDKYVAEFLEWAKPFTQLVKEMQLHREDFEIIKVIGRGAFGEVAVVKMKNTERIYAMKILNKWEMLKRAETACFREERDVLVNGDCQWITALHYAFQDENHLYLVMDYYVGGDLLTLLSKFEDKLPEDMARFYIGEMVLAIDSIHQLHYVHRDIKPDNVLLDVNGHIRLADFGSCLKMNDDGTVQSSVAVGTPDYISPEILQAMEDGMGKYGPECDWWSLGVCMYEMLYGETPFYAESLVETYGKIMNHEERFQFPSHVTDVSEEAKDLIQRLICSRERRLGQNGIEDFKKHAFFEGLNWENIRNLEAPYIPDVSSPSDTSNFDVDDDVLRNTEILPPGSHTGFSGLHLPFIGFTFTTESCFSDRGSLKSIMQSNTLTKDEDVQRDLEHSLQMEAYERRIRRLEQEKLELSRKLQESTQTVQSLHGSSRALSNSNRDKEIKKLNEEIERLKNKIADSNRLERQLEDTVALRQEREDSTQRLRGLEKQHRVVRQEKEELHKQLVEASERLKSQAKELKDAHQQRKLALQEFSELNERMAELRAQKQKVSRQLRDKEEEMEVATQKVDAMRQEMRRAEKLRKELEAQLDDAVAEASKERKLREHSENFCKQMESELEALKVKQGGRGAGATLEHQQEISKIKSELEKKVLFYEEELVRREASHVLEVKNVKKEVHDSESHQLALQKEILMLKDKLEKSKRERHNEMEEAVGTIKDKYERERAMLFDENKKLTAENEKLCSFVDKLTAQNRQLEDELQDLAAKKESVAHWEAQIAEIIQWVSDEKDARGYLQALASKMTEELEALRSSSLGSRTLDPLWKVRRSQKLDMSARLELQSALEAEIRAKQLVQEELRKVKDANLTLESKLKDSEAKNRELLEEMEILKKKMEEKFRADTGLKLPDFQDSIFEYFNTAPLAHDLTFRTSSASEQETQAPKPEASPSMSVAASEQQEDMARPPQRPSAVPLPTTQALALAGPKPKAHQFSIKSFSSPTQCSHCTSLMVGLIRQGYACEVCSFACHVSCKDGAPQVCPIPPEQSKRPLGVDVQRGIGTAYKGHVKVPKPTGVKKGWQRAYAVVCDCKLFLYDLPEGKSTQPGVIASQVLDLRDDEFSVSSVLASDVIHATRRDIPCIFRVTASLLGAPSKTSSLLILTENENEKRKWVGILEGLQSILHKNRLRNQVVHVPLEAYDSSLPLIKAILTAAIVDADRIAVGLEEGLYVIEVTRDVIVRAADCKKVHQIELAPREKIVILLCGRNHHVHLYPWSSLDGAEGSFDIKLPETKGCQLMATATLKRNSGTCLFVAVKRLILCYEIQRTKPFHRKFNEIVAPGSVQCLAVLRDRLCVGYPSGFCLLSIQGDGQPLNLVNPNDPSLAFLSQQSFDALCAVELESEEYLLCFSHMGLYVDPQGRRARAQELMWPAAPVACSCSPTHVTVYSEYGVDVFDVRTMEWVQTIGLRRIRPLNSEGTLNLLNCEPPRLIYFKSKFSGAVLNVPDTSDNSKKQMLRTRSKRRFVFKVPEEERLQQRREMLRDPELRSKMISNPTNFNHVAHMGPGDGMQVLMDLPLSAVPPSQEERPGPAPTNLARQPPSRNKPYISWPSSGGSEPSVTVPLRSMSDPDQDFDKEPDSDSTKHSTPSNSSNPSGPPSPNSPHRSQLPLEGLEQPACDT
Sequence of Serine/threonine-protein kinase MRCK alpha (Homo sapiens) (Q5VT25 whole entry): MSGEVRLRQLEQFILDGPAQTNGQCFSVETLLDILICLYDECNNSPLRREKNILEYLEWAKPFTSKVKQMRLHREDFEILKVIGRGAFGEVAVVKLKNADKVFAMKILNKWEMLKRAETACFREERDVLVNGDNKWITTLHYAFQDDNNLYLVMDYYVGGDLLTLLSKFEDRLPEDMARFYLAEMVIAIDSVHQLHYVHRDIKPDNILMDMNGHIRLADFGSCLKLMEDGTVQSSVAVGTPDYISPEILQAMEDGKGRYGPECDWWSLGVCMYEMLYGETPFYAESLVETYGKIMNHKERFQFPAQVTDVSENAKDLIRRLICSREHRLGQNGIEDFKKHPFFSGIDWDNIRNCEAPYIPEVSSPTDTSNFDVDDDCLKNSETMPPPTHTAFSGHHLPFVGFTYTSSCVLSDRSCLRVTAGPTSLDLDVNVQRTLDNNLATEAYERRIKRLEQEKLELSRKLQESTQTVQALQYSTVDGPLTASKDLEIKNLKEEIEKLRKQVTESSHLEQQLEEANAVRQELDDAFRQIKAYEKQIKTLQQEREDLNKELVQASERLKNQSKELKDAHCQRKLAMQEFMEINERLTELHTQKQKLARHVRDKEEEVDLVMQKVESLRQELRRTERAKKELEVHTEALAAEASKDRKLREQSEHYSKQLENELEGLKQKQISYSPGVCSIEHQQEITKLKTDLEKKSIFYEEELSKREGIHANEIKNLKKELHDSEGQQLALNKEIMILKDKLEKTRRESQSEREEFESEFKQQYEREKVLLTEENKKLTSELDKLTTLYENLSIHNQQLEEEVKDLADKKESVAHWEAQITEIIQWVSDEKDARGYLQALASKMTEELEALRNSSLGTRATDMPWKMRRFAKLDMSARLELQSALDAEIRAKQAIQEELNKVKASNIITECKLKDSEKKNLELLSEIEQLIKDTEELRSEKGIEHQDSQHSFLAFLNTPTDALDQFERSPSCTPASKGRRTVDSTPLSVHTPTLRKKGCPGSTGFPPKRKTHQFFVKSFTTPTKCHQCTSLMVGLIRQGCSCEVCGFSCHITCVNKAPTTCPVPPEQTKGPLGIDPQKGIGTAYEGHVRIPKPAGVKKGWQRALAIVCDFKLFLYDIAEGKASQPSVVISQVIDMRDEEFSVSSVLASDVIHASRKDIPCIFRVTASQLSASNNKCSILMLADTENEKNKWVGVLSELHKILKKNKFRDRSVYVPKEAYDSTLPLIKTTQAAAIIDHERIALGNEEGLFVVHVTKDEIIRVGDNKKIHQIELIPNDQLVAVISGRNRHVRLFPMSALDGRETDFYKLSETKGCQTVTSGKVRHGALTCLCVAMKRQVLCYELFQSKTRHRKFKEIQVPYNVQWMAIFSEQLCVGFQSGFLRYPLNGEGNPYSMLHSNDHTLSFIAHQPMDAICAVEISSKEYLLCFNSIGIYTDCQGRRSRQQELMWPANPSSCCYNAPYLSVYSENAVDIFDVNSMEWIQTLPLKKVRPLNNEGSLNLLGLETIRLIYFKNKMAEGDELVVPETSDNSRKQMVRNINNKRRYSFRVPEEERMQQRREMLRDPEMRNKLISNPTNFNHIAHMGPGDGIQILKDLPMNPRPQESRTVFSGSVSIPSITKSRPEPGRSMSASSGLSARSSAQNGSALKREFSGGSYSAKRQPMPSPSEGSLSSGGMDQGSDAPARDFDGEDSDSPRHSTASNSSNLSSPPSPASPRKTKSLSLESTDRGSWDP
Sequence of Ribosomal protein S6 kinase alpha-5 (Homo sapiens) (O75582 whole entry, looked up): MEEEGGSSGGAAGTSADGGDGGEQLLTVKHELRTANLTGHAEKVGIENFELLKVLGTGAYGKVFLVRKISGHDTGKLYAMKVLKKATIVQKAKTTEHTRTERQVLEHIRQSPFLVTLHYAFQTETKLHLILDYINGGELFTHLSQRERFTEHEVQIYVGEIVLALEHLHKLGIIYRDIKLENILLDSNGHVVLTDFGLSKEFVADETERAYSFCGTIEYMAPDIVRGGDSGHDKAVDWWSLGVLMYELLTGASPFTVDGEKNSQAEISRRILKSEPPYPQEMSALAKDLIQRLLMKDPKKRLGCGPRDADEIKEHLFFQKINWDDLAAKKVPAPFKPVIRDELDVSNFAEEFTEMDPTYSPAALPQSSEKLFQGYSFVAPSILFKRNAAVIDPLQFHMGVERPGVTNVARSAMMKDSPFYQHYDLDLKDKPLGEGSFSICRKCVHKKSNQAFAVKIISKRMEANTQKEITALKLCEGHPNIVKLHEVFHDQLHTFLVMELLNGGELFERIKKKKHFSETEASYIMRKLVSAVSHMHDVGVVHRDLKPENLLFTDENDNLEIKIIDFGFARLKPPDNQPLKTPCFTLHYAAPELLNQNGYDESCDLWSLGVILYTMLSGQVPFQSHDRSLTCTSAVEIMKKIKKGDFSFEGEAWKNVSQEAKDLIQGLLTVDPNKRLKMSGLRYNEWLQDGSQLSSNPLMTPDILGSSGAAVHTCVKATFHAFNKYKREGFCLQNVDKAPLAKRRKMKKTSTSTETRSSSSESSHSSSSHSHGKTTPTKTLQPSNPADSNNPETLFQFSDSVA
Sequence of Ribosomal protein S6 kinase beta-1 (Homo sapiens) (P23443 whole entry, looked up): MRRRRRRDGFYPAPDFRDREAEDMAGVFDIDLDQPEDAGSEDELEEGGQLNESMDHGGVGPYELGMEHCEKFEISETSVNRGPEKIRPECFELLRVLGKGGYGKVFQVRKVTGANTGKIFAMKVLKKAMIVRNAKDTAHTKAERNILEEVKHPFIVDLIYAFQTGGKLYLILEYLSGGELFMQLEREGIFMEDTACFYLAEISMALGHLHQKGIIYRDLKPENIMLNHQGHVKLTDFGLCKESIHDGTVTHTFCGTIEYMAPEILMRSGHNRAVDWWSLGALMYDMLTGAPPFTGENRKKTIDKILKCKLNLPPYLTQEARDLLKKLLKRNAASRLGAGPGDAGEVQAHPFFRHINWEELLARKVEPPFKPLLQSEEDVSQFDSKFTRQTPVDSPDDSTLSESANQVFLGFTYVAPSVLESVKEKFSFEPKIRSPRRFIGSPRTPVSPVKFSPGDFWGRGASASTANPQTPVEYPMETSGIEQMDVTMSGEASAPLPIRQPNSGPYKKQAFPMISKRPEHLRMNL

SMILES	inhibition [1] [%]	inhibition [2] [%]	inhibition [3] [%]	inhibition [4] [%]	inhibition [5] [%]	inhibition [6] [%]	inhibition [7] [%]	inhibition [8] [%]	inhibition [9] [%]	inhibition [10] [%]	inhibition [11] [%]	inhibition [12] [%]	inhibition [13] [%]	inhibition [14] [%]	inhibition [15] [%]	inhibition [16] [%]	inhibition [17] [%]	inhibition [18] [%]	inhibition [19] [%]	inhibition [20] [%]
CCn1c(-c2nonc2N)nc2c(C#CC(C)(C)O)nc(OC[C@@H](N)c3ccccc3)cc21	38.2	85.2	61.2	91.1	48.4	87.2	-1.09	-0.69	-0.18	16.6	12	48.2	11.1	48.5	-5.71	8.99	1.92	19.7	5.44	36
CCCN1CCC(Oc2cc(Nc3nc(Nc4cccc(F)c4C(N)=O)c4cc[nH]c4n3)c(OC)cc2Cl)CC1	0.07	1.83	1.14	2.04	1.42	1.06	1.2	1.87	3.39	7.39	0.81	-1.24	1.36	2.2	1.01	3.87	1.03	1.99	-0.03	1.36
COc1cc2ncn(-c3cc(OCc4ccccc4Cl)c(C(N)=O)s3)c2cc1OC	-1.2	-0.21	-0.21	0.92	1.15	-1.17	2.37	5.7	-0.82	9.44	-0.28	2.18	0.86	1.67	-5.34	-5.25	0.79	3.02	0.47	0.64
COc1cc(C=NNc2ncnc3c2cnn3-c2ccccc2)ccc1O	0.7	-1.12	2.4	-2.91	1.08	-1.19	1.52	-6.34	-0.04	-4.38	0.09	3.38	1.02	2.48	-3.81	-1.13	1.6	4.55	2.72	10.3
N#Cc1c(NC(=O)c2cccc3ccccc23)sc2c1CCCC2	0.5	0.48	1.74	2.41	1.33	1.85	3.58	3.47	2.52	6.83	-0.22	-0.12	0.93	1.57	7.78	6.93	1.95	2.56	1.14	2.63
CS(=O)(=O)CCNCc1ccc(-c2ccc3ncnc(Nc4ccc(OCc5ccccc5)c(Cl)c4)c3c2)o1	-1	-0.87	0.26	0.32	-0.1	-0.63	0.49	0.68	7.87	-3.27	-0.63	-1.47	0.86	0.8	-7.35	-6.84	0.04	1.73	0.22	2.03
COc1cc2ncn(-c3cc(O[C@@H](C)c4ccccc4Cl)c(C(N)=O)s3)c2cc1OC	0.32	1.3	1.65	1.94	1.85	1.32	0.89	2.39	9.14	4.64	1.42	0.91	0.43	3.35	11.4	11.6	4.79	5.46	0.94	2.16
CS(=O)(=O)CCNCc1ccc(-c2ccc3ncnc(Nc4ccc(OCc5cccc(F)c5)c(C(F)(F)F)c4)c3c2)o1	1.75	0.54	2.87	0.73	2.73	2.96	9.26	5.4	3.55	8.92	-0.31	1.73	-0.15	0.67	9.28	8.53	2.67	2.44	1.58	2.22
CC1=C(C(=O)Nc2ccc3[nH]ncc3c2)C(c2ccc(Cl)c(Cl)c2)CC(=O)N1 (stereo not given)	-0.08	1.46	1.11	1.63	0.95	2.81	4.25	7.35	-1.63	-5.21	1.51	20.1	5.81	35	10.3	46.4	7.4	39.1	3.83	25.2
CCn1c(-c2nonc2N)nc2cnc(Oc3cccc(NC(=O)c4ccc(OCCN5CCOCC5)cc4)c3)cc21	1.6	7.87	2.69	7.74	2.01	7.9	6.32	9.42	1.38	9.5	6.6	42.3	17.8	59	66.8	78.1	56.7	76.7	84.6	93
CS(=O)(=O)CCNCc1nc(-c2ccc3ncnc(Nc4ccc(F)c(Cl)c4)c3c2)cs1	0.62	-0.01	0.07	1.1	1.52	-0.89	1.59	3.85	5.77	-4.62	1.82	3.22	-0.31	-0.48	1.46	6.15	1.32	1.96	-0.63	1.77
COc1cc2c(cc1Nc1nc(N3CCc4ccccc43)c3cc[nH]c3n1)N(C(=O)CN(C)C)CC2	1.38	1.39	0.6	1.42	1.23	1.23	1.54	-3.01	-0.63	-6.08	1	-1.14	0.86	1.27	4.25	4.71	0.65	1.75	1.59	0.46
CCn1c(-c2nonc2N)nc2cncc(C(=O)N3CC[C@H](N)C3)c21	3.33	19.5	3.72	13.3	5.44	32.9	6.84	8.03	3.41	10.7	14.5	68.7	23.1	67.2	67.9	81.4	44.5	74.3	32.9	80.3
COc1cccc(-n2ncc3c(N/N=C/c4cccc(F)c4)ncnc32)c1	-2.98	-3.97	-2.03	-2.75	-1.82	-1.99	3.44	0.12	1.93	10.3	0.1	-0.68	1.2	0.38	0.41	-0.25	2.4	2.89	0.65	2.01
COC(=O)Nc1nc2cc(Oc3cccc(NC(=O)Nc4cc(C(F)(F)F)ccc4F)c3)ccc2[nH]1	0.52	0.1	-0.46	-0.62	0.98	1.83	2.28	0.3	-2.92	1.74	0.87	0.69	-0.19	2.03	0.09	1.11	-0.69	1.7	-0.07	1.88
Cc1ccc(C(=O)NC2CCCCC2)cc1-c1ccc(C(=O)NCC2CC2)cc1	0.04	0.76	1.52	1.72	2.01	0.64	-0.29	-3.25	2.64	6.92	1.04	0.21	1.37	1.51	2.76	3.23	1.19	2.43	-0.26	0.99
COc1ccc2cc(-c3c(-c4ccncc4)nc(-c4ccc([S+](C)[O-])cc4)n3C)ccc2c1 (stereo not given)	1	0.09	1.34	1.69	1.23	0.72	-3.74	-0.39	2.62	2.42	0.19	1.36	0.92	1.62	3.04	1.94	1.31	4.13	2.56	2.88
NC(=O)c1cccc(Nc2nccc(Nc3cccc4[nH]ncc34)n2)c1	-2.33	1.84	-3.71	-1.08	-2.36	-1.13	-0.32	2.35	-7.6	5.88	-0.16	2.18	0.71	3.5	-3.36	2.78	-1.85	1.24	-1.61	4.1
NC(=O)c1ccc(-c2nc(-c3ccccn3)c(-c3ccc4c(c3)OCO4)[nH]2)cc1	0.43	0.86	1.27	1.16	0.75	0.48	0.64	5.54	1.63	6.3	0.14	2.49	1.08	0.59	1.5	1.56	2.14	4.23	1.26	2.46
Fc1cccc(COc2ccc(Nc3ncnc4sc(-c5cccs5)cc34)cc2Cl)c1	0.07	-0.67	-0.49	0.01	0.23	1.25	1.48	1.31	7.27	-0.21	1.75	2.49	1.14	1.28	-5.35	-7.37	1.59	1.29	-0.02	0.68
COc1cc(C)c(NC(=O)CN(C)C)cc1Nc1nc(Nc2cccc(F)c2C(N)=O)c2cc[nH]c2n1	1.35	0.96	0.81	1.17	0.86	1.72	12.9	51.2	8.5	28.1	-0.22	2.53	-0.26	1.65	1.58	0.97	-0.16	2.07	2.03	3.01
Cc1cccc(-c2n[nH]cc2-c2ccc3ncccc3n2)n1	-0.73	0.02	0.56	-0.22	2.42	2.13	0.46	3.16	-0.51	5.08	0.34	0.69	0.87	1.36	0.79	0.35	1.84	0.64	0.55	-0.68
CCn1c(-c2nonc2N)nc2c(C#CC(C)(C)O)nc(CN3CCCC3)cc21	8.37	54.9	10	55.5	18.8	78.7	-2.28	-0.02	-4.34	3.4	2.53	0.11	1.98	4.91	0.29	3.07	2	6.06	0.33	1.37
CN1CCC(C(=O)Nc2n[nH]c3nnc(-c4ccccc4)cc23)CC1	0.8	0.53	3.48	1.57	2.3	2.79	7.16	14.5	7.52	15.6	0.2	2.63	-0.23	0.78	-1.68	-1.22	2.89	4.31	1.63	2.47
O=C1NC(=O)C(c2ccccc2Cl)=C1Nc1cccc(O)c1	0.96	1.06	1.74	1.48	0.92	1.56	1.82	2.13	1.36	-6.28	0.28	-0.35	1.4	3.99	2.66	5.41	1.39	3.42	1.47	0.61
CCn1c(-c2nonc2N)nc2cncc(C(=O)N3CCNCC3)c21	0.91	2.57	2.91	2.21	2.05	5.1	6.32	9.53	7.48	9.01	5.33	7.84	0.36	3.02	5.57	7.4	3.28	4.71	2.87	4.44
